In the supplement of paper PMC10849652:
Targets with a hit are over-represented here; the source holds about 7,900 in all. About 0.6% of all pairs of compound and target were hits.

Compound: Cn1cc(-c2ccc3nnc(C(F)(F)c4ccc5ncccc5c4)n3n2)cn1
Experiment: log2 fold change, soluble protein after heating vs DMSO (PISA); higher = thermal stabilisation; K562 cells, 10 uM, 30 min; active = over 0.2 and 3.5 SD of the protein, either way, in both replicates (recomputed)
How it was run: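 K562 cells at 2×10^6 cells/mL were treated for 30 min with 10 μM compound, and aliquots were heated for 3 min over 48°C-58°C before pooling. Extraction used PBS with 0.5% NP-40 at 4°C, and soluble protein was the supernatant after 21,000xg for 90 min, measured by TMTpro 16plex LC-MS/MS with channel sums equalised. Thermal stability values, relative to control samples and from duplicates, are log2 fold changes.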

Chain of UniProt P55795 (P55795 whole entry, looked up): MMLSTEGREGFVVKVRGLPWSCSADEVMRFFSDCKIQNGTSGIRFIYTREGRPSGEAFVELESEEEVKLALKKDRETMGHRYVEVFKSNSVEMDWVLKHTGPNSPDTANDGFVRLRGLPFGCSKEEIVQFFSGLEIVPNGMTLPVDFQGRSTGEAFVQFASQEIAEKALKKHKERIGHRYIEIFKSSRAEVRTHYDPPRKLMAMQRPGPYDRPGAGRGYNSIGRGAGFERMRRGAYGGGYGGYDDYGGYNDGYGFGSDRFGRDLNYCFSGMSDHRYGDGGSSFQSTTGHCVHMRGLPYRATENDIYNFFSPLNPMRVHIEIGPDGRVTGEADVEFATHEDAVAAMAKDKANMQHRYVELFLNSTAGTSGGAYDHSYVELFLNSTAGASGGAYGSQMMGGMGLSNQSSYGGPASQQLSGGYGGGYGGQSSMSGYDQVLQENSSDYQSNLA
Chain of UniProt O94925 (O94925 whole entry, looked up): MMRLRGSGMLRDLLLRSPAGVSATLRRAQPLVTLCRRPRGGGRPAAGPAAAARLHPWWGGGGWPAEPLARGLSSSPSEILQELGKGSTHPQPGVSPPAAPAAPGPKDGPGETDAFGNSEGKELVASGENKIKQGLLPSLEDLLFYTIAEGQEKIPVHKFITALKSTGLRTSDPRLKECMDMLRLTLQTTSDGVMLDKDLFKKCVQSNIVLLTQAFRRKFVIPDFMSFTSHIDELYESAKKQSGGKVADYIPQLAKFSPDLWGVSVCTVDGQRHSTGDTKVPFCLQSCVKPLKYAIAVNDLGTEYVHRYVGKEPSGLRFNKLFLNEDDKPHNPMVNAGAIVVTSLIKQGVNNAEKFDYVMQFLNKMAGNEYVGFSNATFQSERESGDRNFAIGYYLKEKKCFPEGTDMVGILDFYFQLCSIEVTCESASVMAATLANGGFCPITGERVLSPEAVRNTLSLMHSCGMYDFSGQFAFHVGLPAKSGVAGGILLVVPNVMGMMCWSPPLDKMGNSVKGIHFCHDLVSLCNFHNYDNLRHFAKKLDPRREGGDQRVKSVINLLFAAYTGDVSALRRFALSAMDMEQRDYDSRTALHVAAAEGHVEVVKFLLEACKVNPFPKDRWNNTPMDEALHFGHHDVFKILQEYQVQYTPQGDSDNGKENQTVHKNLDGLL
Chain of UniProt P00367 (P00367 whole entry, looked up): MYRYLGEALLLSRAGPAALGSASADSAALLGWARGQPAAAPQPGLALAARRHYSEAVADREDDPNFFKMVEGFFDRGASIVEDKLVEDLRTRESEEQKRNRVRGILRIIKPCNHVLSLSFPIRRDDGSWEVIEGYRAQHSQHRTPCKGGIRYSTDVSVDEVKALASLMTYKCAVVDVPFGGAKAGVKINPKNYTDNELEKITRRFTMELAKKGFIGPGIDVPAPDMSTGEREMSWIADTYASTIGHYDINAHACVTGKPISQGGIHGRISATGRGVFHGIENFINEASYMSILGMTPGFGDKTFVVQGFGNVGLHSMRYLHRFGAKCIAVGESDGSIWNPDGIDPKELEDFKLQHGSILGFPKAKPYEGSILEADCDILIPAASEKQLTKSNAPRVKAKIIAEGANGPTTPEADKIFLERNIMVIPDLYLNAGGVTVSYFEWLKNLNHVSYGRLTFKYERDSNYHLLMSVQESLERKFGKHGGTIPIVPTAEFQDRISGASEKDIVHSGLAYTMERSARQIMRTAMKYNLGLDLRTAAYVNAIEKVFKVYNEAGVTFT
Chain of UniProt P50213 (P50213 whole entry, looked up): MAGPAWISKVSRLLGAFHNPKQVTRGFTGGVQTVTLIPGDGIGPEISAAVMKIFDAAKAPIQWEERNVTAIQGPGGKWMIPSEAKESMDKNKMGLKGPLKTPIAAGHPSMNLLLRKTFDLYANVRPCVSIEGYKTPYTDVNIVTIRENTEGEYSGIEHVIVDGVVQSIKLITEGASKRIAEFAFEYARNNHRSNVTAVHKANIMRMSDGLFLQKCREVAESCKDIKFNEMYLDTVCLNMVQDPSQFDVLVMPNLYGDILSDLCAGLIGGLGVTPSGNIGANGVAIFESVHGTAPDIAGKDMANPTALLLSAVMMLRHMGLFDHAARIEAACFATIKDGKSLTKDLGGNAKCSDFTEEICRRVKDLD
Chain of UniProt Q02790 (Q02790 whole entry, looked up): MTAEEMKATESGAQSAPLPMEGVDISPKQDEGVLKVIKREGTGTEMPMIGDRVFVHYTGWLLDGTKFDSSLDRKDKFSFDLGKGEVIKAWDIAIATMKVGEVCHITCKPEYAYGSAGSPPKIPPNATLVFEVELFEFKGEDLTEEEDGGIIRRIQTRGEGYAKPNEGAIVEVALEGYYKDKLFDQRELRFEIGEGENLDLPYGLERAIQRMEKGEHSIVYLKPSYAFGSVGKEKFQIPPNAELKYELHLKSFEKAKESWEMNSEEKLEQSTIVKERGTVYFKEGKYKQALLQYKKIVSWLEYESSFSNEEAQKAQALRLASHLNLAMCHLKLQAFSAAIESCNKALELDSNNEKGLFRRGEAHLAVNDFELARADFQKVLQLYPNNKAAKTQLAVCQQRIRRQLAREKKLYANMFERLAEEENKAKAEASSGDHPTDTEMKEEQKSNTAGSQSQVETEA
Chain of UniProt Q14527 (Q14527 whole entry, looked up): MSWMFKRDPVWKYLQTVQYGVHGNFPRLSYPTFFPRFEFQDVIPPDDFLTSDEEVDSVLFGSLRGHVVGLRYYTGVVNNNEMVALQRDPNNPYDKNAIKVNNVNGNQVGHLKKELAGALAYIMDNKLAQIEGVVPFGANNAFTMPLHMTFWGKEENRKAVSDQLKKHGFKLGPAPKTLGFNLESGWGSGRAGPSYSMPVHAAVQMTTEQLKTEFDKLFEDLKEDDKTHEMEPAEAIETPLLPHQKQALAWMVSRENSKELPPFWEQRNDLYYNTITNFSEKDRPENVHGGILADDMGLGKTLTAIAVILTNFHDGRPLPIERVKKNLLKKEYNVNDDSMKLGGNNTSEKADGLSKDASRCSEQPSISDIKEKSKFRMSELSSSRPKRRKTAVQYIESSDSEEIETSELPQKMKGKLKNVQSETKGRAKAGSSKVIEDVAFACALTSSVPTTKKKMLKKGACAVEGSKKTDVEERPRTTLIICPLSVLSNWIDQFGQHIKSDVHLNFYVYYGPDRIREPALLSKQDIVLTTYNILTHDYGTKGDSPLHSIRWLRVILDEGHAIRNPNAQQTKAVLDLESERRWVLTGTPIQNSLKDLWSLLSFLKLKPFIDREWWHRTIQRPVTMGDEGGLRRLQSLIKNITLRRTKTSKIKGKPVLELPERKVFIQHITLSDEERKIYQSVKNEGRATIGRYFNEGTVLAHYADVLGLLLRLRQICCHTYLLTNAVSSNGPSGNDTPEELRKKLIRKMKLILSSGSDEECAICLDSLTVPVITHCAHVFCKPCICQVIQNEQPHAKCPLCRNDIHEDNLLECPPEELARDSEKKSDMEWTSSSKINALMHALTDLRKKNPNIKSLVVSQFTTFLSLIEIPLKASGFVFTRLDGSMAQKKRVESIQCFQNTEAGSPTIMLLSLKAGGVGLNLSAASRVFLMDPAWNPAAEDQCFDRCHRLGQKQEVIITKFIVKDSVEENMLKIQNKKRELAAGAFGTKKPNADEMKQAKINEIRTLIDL
Chain of UniProt Q96I24 (Q96I24 whole entry, looked up): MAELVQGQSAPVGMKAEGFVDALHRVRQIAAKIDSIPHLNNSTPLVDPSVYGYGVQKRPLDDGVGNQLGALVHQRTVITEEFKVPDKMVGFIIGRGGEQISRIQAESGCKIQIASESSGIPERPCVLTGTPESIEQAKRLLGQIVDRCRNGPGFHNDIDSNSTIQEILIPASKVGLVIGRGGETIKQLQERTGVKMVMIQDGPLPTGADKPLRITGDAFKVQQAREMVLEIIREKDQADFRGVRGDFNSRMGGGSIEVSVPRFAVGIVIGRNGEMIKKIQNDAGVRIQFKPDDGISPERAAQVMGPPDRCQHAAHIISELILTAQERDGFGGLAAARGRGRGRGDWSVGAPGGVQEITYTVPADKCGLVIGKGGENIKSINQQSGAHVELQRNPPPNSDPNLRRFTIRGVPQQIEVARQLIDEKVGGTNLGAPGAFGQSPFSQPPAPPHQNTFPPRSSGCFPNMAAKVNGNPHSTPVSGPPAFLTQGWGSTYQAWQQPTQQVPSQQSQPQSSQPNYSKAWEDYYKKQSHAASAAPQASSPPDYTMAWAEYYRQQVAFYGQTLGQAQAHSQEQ
Chain of UniProt P04066 (P04066 whole entry, looked up): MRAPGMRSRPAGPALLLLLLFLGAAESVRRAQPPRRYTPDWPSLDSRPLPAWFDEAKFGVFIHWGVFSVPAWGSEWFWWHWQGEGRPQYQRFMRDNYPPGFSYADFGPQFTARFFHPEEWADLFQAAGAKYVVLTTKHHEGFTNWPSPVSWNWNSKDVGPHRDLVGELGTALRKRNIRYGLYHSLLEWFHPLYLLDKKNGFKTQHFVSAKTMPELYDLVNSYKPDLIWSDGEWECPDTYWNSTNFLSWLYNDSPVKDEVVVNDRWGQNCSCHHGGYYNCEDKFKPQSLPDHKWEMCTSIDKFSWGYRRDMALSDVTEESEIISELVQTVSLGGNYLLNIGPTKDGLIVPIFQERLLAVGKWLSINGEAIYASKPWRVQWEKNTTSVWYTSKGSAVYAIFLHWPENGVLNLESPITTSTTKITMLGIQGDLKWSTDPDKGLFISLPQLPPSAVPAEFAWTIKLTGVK
Chain of UniProt P60520 (P60520 whole entry, looked up): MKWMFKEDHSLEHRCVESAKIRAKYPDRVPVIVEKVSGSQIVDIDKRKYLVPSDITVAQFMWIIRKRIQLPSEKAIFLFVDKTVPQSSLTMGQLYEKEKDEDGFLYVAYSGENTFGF
Chain of UniProt Q16774 (Q16774 whole entry, looked up): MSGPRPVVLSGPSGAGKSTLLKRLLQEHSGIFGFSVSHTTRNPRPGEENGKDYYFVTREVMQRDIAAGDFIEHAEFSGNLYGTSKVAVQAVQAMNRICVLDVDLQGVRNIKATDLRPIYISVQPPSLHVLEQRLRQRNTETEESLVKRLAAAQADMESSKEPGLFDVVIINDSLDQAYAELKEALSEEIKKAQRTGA

log2 fold change, inactive:
FUBP3 (UniProt Q96I24) -0.045, FKBP3 (UniProt Q00688) 0.021, HDAC6 (UniProt Q9UBN7) -0.005, GALK1 isoform 2 (UniProt P51570) -0.084, IFRD2 isoform 2 (UniProt Q12894) -0.176, FKBP7 (UniProt Q9Y680) 0.012, HEATR3 (UniProt Q7Z4Q2) 0.138, FKBP4 (UniProt Q02790) -0.002, GABARAPL2 (UniProt P60520) 0.279, GIGYF2 (UniProt Q6Y7W6) -0.025, GSR (UniProt P00390) 0.022, GNAS (UniProt Q5JWF2) 0.031, HIST2H2BF isoform 2 (UniProt Q5QNW6) -0.098, HLTF (UniProt Q14527) -0.01, GALNT4 (UniProt Q8N4A0) -0.005, FBXO7 (UniProt Q9Y3I1) -0.002, GMEB1 (UniProt Q9Y692) 0.044, GLUD1 (UniProt P00367) 0.04, FANCI (UniProt Q9NVI1) 0.098, HDAC10 (UniProt Q969S8) 0.001, FUCA1 (UniProt P04066) 0.011, GUK1 isoform 2 (UniProt Q16774) -0.007, GOLGB1 isoform 2 (UniProt Q14789) 0, FANCD2 isoform 1 (UniProt Q9BXW9) 0.1, IDH3A (UniProt P50213) 0.021, GLCCI1 (UniProt Q86VQ1) -0.175, FMC1 (UniProt Q96HJ9) 0.009, GABPA (UniProt Q06546) 0.111, GEMIN5 (UniProt Q8TEQ6) -0.021, GLS (UniProt O94925) 0.003, HEXA (UniProt P06865) 0.006, GEMIN2 (UniProt O14893) -0.095, GNPAT (UniProt O15228) 0.005, HNRNPH2 (UniProt P55795) 0.041, HNRNPH1 (UniProt P31943) 0.055
